Experiment [1] can be described thus: qHTS assay to identify small molecule agonists of the vitamin D receptor (VDR) signaling pathway - cell viability counter screen (AID 743224). Also: nearly all actives have a fitted effect of over 50% in size. Also: potency is read from the fitted curve at half-maximal effect. An outline of the steps:
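VDR-bla cell line, quantitative HTS format; 16 h compound incubation (37C, 5% CO2); ATP-based CellTiter-Glo luminescence measured in the reporter assay wells.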
A general note: Quantitative high-throughput screening tests each substance at several concentrations.

A short description of experiment [2]: qHTS assay to identify small molecule antagonists of the vitamin D receptor (VDR) signaling pathway - cell viability counter screen (AID 743225). Also: nearly all actives have a fitted effect of over 50% in size. Also: potency is read from the fitted curve at half-maximal effect. As to viability change, negative = cytotoxic: % is scaled to controls: 0 for no effect and ±100 for the full control effect. An outline of the steps:
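Luminescent cell viability (CellTiter-Glo) in VDR-bla HEK 293T cells after 16 h compound exposure at 37C in the presence of 3 nM final 1-alpha,25-dihydroxy vitamin D3.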

The nature of experiment [3]: qHTS assay to identify small molecule agonists of the NFkB signaling pathway - cell viability counter screen (AID 1159515; calls by dose curve; also: nearly all actives have a fitted effect of over 55% in size; also: potency is read from the fitted curve at half-maximal effect). In short, it runs like this:
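Viability in NFkB-bla ME-180 cells was measured by CellTiter-Glo luminescence, 30 min room temperature, in wells already treated 5 hr with compounds and read for reporter FRET.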

Experiment [4] is described as follows: qHTS assay to identify small molecule antagonists of the retinoid-related orphan receptor gamma (ROR-gamma) signaling pathway - cell viability counter screen (AID 1159520). Also: nearly all actives have a fitted effect of over 50% in size. Also: potency is read from the fitted curve at half-maximal effect. An outline of the steps:
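Tet-on ROR gamma CHO cells were given compounds for 2 hr, then doxycycline hyclate at 1 uM final, and incubated 16 hr at 37 C. Viability was measured as ATP content by CellTiter-Glo luminescence.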

Experiment [5] has as its target Nuclear receptor ROR-gamma (Homo sapiens) (UniProt P51449). The experiment can be described thus: qHTS assay to identify small molecule antagonists of the retinoid-related orphan receptor gamma (ROR-gamma) signaling pathway (AID 1159521; also: nearly all actives have a fitted effect of over 50% in size; also: potency is read from the fitted curve at half-maximal effect). An outline of the steps: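 CHO cells expressing RORγ under a TET-on promoter, luciferase under RORE control. Dox 1 uM final, 16 h; compounds added 2 h prior. Luminescence decrease measured.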

Experiment [6] can be described thus: qHTS assay to identify small molecule agonists of the AP-1 signaling pathway - cell viability counter screen (AID 1159525; calls by dose curve; also: nearly all actives have a fitted effect of over 55% in size; also: potency is read from the fitted curve at half-maximal effect). In short, it runs like this: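 AP-1-bla ME-180 cells in Opti-MEM with 0.5% dialyzed FBS, compound exposure 5 h at 37 C in 15-point titration. Viability read in the same wells as ATP content by CellTiter-Glo luminescence, normalised to tetra-n-octylammonium bromide and DMSO controls.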

A short description of experiment [7]: qHTS assay to identify small molecule agonists of the RXR signaling pathway - cell viability counter screen (AID 1159529). Also: nearly all actives have a fitted effect of over 50% in size. Also: potency is read from the fitted curve at half-maximal effect. In short, it runs like this:
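Same-well viability check after the LiveBLAzer FRET read: CellTiter-Glo added, luminescence measured after 30 min at room temperature. Reporter HEK 293T cells had been treated with compounds for 16 hr following a 5 hr preincubation.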

Experiment [8] in a line: qHTS assay to identify small molecule antagonists of the retinoid acid receptor (RAR) signaling pathway - cell viability counter screen (AID 1159551). Also: nearly all actives have a fitted effect of over 35% in size. Also: potency is read from the fitted curve at half-maximal effect. An outline of the steps: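 Following overnight attachment, C3RL4 reporter cells received DMSO-dissolved compounds and then retinol (1 uM final). Six hours later at 37 C, ATP content was measured by CellTiter-Glo luminescence.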

A short description of experiment [9]: qHTS assay to identify small molecule antagonists of the retinoic acid receptor (RAR) signaling pathway (AID 1159552; also: nearly all actives have a fitted effect of over 50% in size; also: potency is read from the fitted curve at half-maximal effect). An outline of the steps: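 Readout: luciferase luminescence, 30 min post-reagent at RT. Setup: C3RL4 RARE reporter cells, compounds plus retinol 1 uM final, 6 hr incubation at 37 C and 5% CO2.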
Experiment [10] can be described thus: qHTS assay to identify small molecule agonists of the retinoic acid receptor (RAR) signaling pathway (AID 1159553). Also: % is scaled to controls: 0 for no effect and ±100 for the full control effect. In short, it runs like this:
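Cell line C3RL4, RARE luciferase reporter. Treatment: compounds in DMSO, 6 hr, 37 C, 5% CO2, after overnight plating. Detection: luminescence, 30 min RT after reagent.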

The nature of experiment [11]: qHTS assay to identify small molecule agonists of the AP-1 signaling pathway (AID 1159526; calls by dose curve; also: % is scaled to controls: 0 for no effect and ±100 for the full control effect).
Experiment [12] deals with Retinoic acid receptor RXR-alpha (Homo sapiens) (UniProt P19793). The experiment can be described thus: qHTS assay to identify small molecule agonists of the RXR signaling pathway (AID 1159527; calls by dose curve; also: % is scaled to controls: 0 for no effect and ±100 for the full control effect; nearly all actives have a fitted effect of over 35% in size). In short, it runs like this:
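Beta-lactamase reporter assay, agonist format. Engineered HEK 293T line, charcoal-stripped FBS at 2%, overnight (16 hr) exposure, fluorescence at 460 and 530 nm after 405 nm excitation.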

Molecules are shown by their SMILES. Inconclusive results are not listed. A number with no mark means an inactive call. Activity calls are given as the source filed them. Unless noted, calls follow the shape of the dose curve; as a rule, active = well fitted curve in the direction sought with a large enough effect in the repeat runs; inconclusive = weak or mixed curves; inactive = no such curve, though single readings can be large; an effect the other way counts as inactive or inconclusive.

Retinoic acid receptor RXR-alpha (Homo sapiens), sequence (P19793 whole entry, looked up): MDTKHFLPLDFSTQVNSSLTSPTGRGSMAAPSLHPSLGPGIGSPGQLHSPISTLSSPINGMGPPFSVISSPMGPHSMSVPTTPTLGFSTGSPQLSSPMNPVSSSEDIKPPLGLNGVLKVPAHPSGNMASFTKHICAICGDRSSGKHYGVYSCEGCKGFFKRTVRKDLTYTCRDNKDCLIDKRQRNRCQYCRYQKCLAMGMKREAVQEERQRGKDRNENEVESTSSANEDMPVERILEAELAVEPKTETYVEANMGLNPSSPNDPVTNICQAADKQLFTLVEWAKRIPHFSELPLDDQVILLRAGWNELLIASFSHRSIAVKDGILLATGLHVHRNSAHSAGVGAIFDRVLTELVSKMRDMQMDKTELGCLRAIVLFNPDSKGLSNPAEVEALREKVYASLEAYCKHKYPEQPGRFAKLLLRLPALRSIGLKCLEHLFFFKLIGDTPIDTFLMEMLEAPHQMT

Consider `CC(C)(C)CC(C)(C)c1ccc(O)c(Cc2ccc(Cl)cc2Cl)c1`, for which the Potency in experiment [1] was 23.7 µM (active); in [2], 15.1 µM (active); in [3] it was 16.9 µM (active); in experiment [4] it was 23.7 µM (active); in experiment [5], 18.8 µM (active); in experiment [6], 15.1 µM (active). For the same compound, the values for the Potency in experiment [7], in [8] and in [9] were 7.56 µM (active), 26.6 µM (active) and 13.3 µM (active), respectively.

Consider `Cc1c(C)c2c(c(C)c1OC(=O)CCC(=O)O)CC[C@@](C)(CCC[C@H](C)CCC[C@H](C)CCCC(C)C)O2`, for which the Potency entry in experiment [1], in [2], in [3], in experiment [8], in experiment [9] and in experiment [10] was “inactive” throughout. Further, the Potency in experiment [4] and in experiment [5] was 27.6 µM (active) in each case.

`O=[N+]([O-])c1ccccc1Nc1ccccc1`: the Potency result in experiment [1], in experiment [2], in experiment [3], in experiment [4], in experiment [6] and in experiment [11] was “inactive” throughout. Moreover, the Potency entry in [12], in [7], in [8], in experiment [9] and in experiment [10] was “inactive” throughout.

For `CCCC(C)c1ccccc1O` (stereo unspecified), the Potency result in [1], in experiment [2], in experiment [3], in experiment [4], in experiment [5] and in [12] was “inactive” throughout. Also, the Potency result in [8], in experiment [9] and in experiment [10] was “inactive” throughout.

With `O=[N+]([O-])c1cc(Cl)c(Cl)c(Cl)c1Cl`, the Potency entry in [1], in experiment [2], in experiment [3], in experiment [4], in [5] and in [6] was “inactive” throughout. In addition, the Potency result in experiment [7], in [8] and in [10] was “inactive” each time.

With `Cc1cc(CCN2CCN(c3nsc4ccccc34)CC2)cc2c1NC(=O)CC2(C)C`, the Potency in [1] is 17.4 µM (active); in experiment [2] it was 19.5 µM (active); in experiment [3] it was 54.9 µM (active); in [4] it was 61.1 µM (active); in experiment [5], 9.69 µM (active); in experiment [6], 54.9 µM (active). The Potency in experiment [7] is 11 µM (active); in experiment [9], 30.6 µM (active).

As for `CC(C)(C)c1ccc(C(=O)CCCN2CCC(OC(c3ccccc3)c3ccccc3)CC2)cc1`, the Potency in experiment [3] was 23.9 µM (active); in experiment [4], 21.1 µM (active); in [5] it was 11.9 µM (active); in [6] it was 15.1 µM (active); in [7] it was 15.1 µM (active); in experiment [9], 26.6 µM (active).

`CCN1/C(=C/C=C/c2sc3ccccc3[n+]2CC)Sc2ccccc21`: the Potency in experiment [1] was 4.61 µM (active); in [4] it was 11.6 µM (active); in experiment [5], 2.31 µM (active); in experiment [8], 14.6 µM (active). Also, the Potency result in [2] and in [3] was “inactive” throughout. The viability change, negative = cytotoxic in experiment [6] was -11.9% [at 15.8 µM].

`CCc1cc(Cc2cc(CC)cc(C(C)(C)C)c2O)c(O)c(C(C)(C)C)c1`: the Potency in [1] is 6.17 µM (active); in experiment [2], 4.36 µM (active); in experiment [3], 15.5 µM (active); in experiment [4], 27.3 µM (active); in experiment [5] it was 19.3 µM (active); in [6] it was 11 µM (active). In addition, the Potency is 13.8 µM (active) in [7], 68.6 µM (active) in experiment [8] and 27.3 µM (active) in experiment [9].
